In the supplement of paper PMC13380429:

The molecules below were run on Vero E6 infected with SARS-CoV-2 (assay: morphology score (similarity to uninfected cells); higher = more like uninfected cells). Conditions: 24 h.

Row | SMILES | morphology score
1 | CN(C)CCCSc1ccccc1NC(=O)/C=C/c1ccccc1 [cinanserin] (10 µM) | 0.164
2 | Clc1cccc(-n2nnnc2NCc2ccccc2Oc2ccccn2)c1Cl (10 µM) | -0.0586
3 | O=C(O)CCCc1c[nH]c2ccccc12 [3-indolebutyric-acid] (10 µM) | 0.123
4 | CCN1CCCC(OC(=O)C(c2ccccc2)c2ccccc2)C1 (stereo not given) [piperidolate] (10 µM) | 0.17
5 | Nc1nc2c(ncn2COC(CO)CO)c(=O)[nH]1 [ganciclovir] (10 µM) | 0.108
6 | COc1ccc([C@@H]2CC(=O)c3c(O)cc(O)cc3O2)cc1O [hesperetin] (10 µM) | 0.0387
7 | Fc1ccc(Cl)cc1-c1nc(Nc2ccncc2)c2nccnc2n1 (10 µM) | 0.0882
8 | COc1cc2c(cc1OC)C(=O)C(CC1CCN(Cc3ccccc3)CC1)C2 (stereo not given) [donepezil] (10 µM) | 0.153
9 | C[C@]12CC[C@@H]3c4ccc(O)cc4CC[C@H]3[C@@H]1CCC2=O [estrone] (10 µM) | -0.145
10 | NC(CO)(CO)CO [trometamol] (10 µM) | -0.0719
11 | O=C(/C=C/c1ccc2c(c1)OCO2)N1CCCCC1 [ilepcimide] (10 µM) | 0.197
12 | C1=N/C2=N/c3ccc(OCCN4CCCC4)c(c3)COC/C=C/COCc3cccc(c3)C(=C1)N2 [pacritinib] (0.833333 µM) | 0.286
13 | CCC(C)(C)C(=O)O[C@H]1C[C@@H](C)C=C2C=C[C@H](C)[C@H](CC[C@@H]3C[C@@H](O)CC(=O)O3)[C@H]21 [simvastatin] (0.833333 µM) | -0.0774
14 | COc1cc2ncnc(Nc3cccc(Br)c3)c2cc1OC (10 µM) | -0.238
15 | O=C(CCCl)NCCc1ccccc1 [fenaclon] (10 µM) | 0.0663
16 | Cc1cccc(Oc2cnc(=O)[nH]c2)c1 [tolimidone] (10 µM) | 0.147
17 | O=C1OC(c2ccc(O)cc2)(c2ccc(O)cc2)c2ccccc21 [phenolphthalein] (10 µM) | 0.0414
18 | COc1ccc(C2(CNC(=O)c3ccc(NC(=O)c4ccco4)cc3)CCOCC2)cc1 (0.833333 µM) | 0.269
19 | O=C(O)C1=CCCN(CCOC(c2ccc(C(F)(F)F)cc2)c2ccc(C(F)(F)F)cc2)C1 (10 µM) | 0.0171
20 | O=c1[nH]cnc2c1cnn2[C@@H]1O[C@H](CO)[C@@H](O)[C@H]1O [allopurinol-riboside] (10 µM) | 0.0253

Row | SMILES | morphology score
21 | Cc1cc(-c2nc(-c3ccc(OC(F)(F)F)cc3)no2)nn1Cc1ccnc(N2CCN(C3CC3)CC2)c1 (10 µM) | 0.0825
22 | CCCCCCCCCCCCC/C=C/[C@@H](O)[C@@H](N)CO[P@](=O)(O)OCC[N+](C)(C)C [sphingosylphosphorylcholine] (10 µM) | 0.000181
23 | OB1OCc2cc(Cl)ccc21 (10 µM) | -0.0961
24 | CN(C)c1ccc(/C=C2\CCCN=C2c2cccnc2)cc1 [DMAB-anabaseine] (10 µM) | 0.121
25 | O=C(NC1(c2ccccc2)CC1)c1c(CN2CCC(N3CCCCC3)CC2)c(-c2cccc(C(F)(F)F)c2)nc2cc(Br)ccc12 (0.833333 µM) | -0.235
26 | Nc1cc(N2CCCCC2)nc(N)[n+]1[O-] [minoxidil] (10 µM) | 0.0795
27 | CCN(CC)CCNC(=O)c1ccc(N)cc1 [procainamide] (10 µM) | 0.00737
28 | C[C@@H](CN(C)C)CN1c2ccccc2Sc2ccccc21 (racemic) [alimemazine] (0.833333 µM) | -0.144
29 | COc1cc(O)c2c(c1)C(=O)c1cc(C)cc(O)c1C2=O [rheochrysidin] (10 µM) | 0.119
30 | COc1ccc2c(C(=S)N(C)CC(=O)O)cccc2c1C(F)(F)F [tolrestat] (10 µM) | -0.0111
31 | Cc1ccc(-c2cn3c4c(sc3n2)CCCC4)cc1 [pifithrin-cyclic] (10 µM) | -0.115
32 | O=C(O)CCCc1ccc(N(CCCl)CCCl)cc1 [chlorambucil] (10 µM) | 0.143
33 | CC(=O)O[C@H]1CC[C@@]2(C)C(=CC[C@@H]3[C@@H]2CC[C@]2(C)C(=O)CC[C@@H]32)C1 [prasterone-acetate] (10 µM) | -0.259
34 | CN(C)C(=O)C(=O)c1cn(C)c2cc(Cl)c(C(=O)N3CCC(Cc4ccc(F)cc4)CC3)cc12 (10 µM) | 0.323
35 | Cc1cccc(C)c1NC(=O)CN1CCCCCC1 [pincainide] (10 µM) | 0.00868
36 | Cc1cccc(/C=N/Nc2cc(N3CCOCC3)nc(OCCc3ccccn3)n2)c1 (10 µM) | -0.334
37 | COC(=O)[C@]12CCC(C)(C)C[C@H]1[C@H]1C(=O)C=C3[C@@]4(C)C=C(C#N)C(=O)C(C)(C)[C@@H]4CC[C@@]3(C)[C@]1(C)CC2 [Bardoxolone Methyl] (10 µM) | -0.259
38 | O=c1oc2c(O)c(O)cc3c(=O)oc4c(O)c(O)cc1c4c23 [ellagic-acid] (10 µM) | 0.105
39 | CCCN(C/C=C/I)C1CCc2cccc(O)c2C1 (stereo not given) [8-hydroxy-PIPAT] (10 µM) | -0.0478
40 | O=C(O)c1ccc(-c2c[nH]c3ncc(-c4ccccc4)cc23)cc1C1CCCC1 (10 µM) | 0.309
